# Molecular target: SLC7A13
# Assay: pooled miR-30 sensor sort-seq; sequence = guide strand
# Conditions: shRNA
# Note: reference of the scale not given here.
row,Sequence,sensor-assay potency score (higher = more potent)
1,ATATAGACCATAATGAACCCGT,-0.357
2,TAATTGTAAATAGCAAGTCATC,-1.71
3,TAGTATTGAGCTCCACTGCATG,-1
4,TAAATAAACTACAGTCACCAGA,-0.342
5,AAATCGTTCTACATTCTCCTTT,0.252
6,TAATCCGCTGAGAACTAACAGA,-0.752
7,TTAATAAGCAAAAAACTTGTGC,-0.255
8,ATCATTAATAATATAGACCATA,-1.16
9,TTATCAGGAACACTACTCCAGT,-0.614
10,TATGCCAACACACCTTTGGGGG,-0.996
11,TTAACCTTGATTTGGAATCTGA,0.0155
12,TTCAGCATCAAAAGCATTCTGA,-0.117

# Molecular target: SLC8A1
# Assay: as above
# Conditions: shRNA
row,Sequence,sensor-assay potency score (higher = more potent)
1,TTGAACATGATGATGCCCCTGG,0.652
2,TATCACAACAACATTTCCGAAC,-0.676
3,TTCTCTAGCATGAACCTTCCTG,-0.164
4,TTTATCTGGATGCTTCTGCTTA,-0.388
5,TAAAACTGACAGACAATCCCAA,0.165
6,ATGTTCTCTAGCATGAACCTTC,-0.822
7,TTAATCTTCCTTGTCTCTCCGT,0.395
8,TCTTACAGTAATATGATCCAGT,0.348
9,TTGTAAAACAGAAGTCTCCTAT,0.149
10,TAATCTTCCTTGTCTCTCCGTC,0.74
11,TTGTCTTGGTGGTCTCTCCATT,-0.926

# Molecular target: SLC8A3
# Assay: as above
# Conditions: shRNA
row,Sequence,sensor-assay potency score (higher = more potent)
1,TTGATCTTGCGAGTCTCTCCGT,-0.572
2,TTGTAGTCCACATACATGGTCT,-0.435
3,TTGATCAGTTTGTCCACCGTAG,0.465
4,TTTCTTAATTGTCACCTCCCTC,-0.959
5,TTTGTAGTCCACATACATGGTC,-0.363
6,TATTTGTAGAAGAGCAGTCGTT,-0.77
7,TACAAGAGCACGCTGATGCAGA,-0.14
8,TTAAATACTGTGTAAAGTCGGT,-0.0881
9,TGATCTTGCGAGTCTCTCCGTC,-0.247
10,TTTGTATCTGACTTGATTCAAC,-0.929
11,TTCTGCTGCATGTTTCTTCAGG,-0.419

# Molecular target: SLC9A10
# Assay: as above
# Conditions: shRNA
row,Sequence,sensor-assay potency score (higher = more potent)
1,TAACATTTCTTTCTTCTTGAAT,-0.801
2,TATATGAACAAATTCCACCCAC,-0.00398
3,TAGTCTTTGGTCAAAATCCATA,-1.27
4,TATGATTGACATCATCACCAAA,-0.934

# Source: the OligoGym collection
